From PubChem BioAssay AID651776 (Vanderbilt Specialized Chemistry Center, 2012) come the findings set out here.

The assay addresses Muscarinic acetylcholine receptor M5 (Homo sapiens) (UniProt P08912). The assay can be described thus: agonist curve shift by M5 PAMs – cell-based, calcium fluorescence, mechanism study (AID 651776). To be noted: M5-expressing cells, stronger effect = higher value.

Sequence of Muscarinic acetylcholine receptor M5 (Homo sapiens) (P08912 whole entry, looked up): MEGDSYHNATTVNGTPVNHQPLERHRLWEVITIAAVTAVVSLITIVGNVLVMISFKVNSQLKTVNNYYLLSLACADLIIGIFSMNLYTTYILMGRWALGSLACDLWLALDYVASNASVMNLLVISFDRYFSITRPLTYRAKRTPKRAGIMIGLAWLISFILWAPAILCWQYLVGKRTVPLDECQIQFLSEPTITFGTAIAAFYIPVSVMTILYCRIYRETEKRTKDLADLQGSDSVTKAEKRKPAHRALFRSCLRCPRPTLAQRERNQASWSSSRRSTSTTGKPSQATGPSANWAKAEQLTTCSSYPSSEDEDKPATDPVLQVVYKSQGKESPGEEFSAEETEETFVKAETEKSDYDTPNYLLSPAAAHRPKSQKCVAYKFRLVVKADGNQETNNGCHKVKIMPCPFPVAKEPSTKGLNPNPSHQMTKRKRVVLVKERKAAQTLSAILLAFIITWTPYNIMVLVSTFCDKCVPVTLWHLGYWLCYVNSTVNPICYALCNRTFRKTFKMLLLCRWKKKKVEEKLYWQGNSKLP

Turning to `O=C1C(=O)N(CCOc2ccccc2)c2ccc(OC(F)(F)F)cc21`, the fold shift was determined as 19.2.
